Laboratory results from the supplement of paper PMC6555819.

Tests used:
Test in all cases: PBM binding z-score (relative to random genomic background probes); higher = stronger binding; sequences stand for … in GC…GCGATTGACAGCGTAGAATGAAGG
[1] = tested on: PPARg:RXRa DBDmut IVT, anti-RXR (DBD mutation: RXRa K156A/R161A, NR concentration 270 nM, RXRa partner concentration 90 nM)
Summary of the method: (§1)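 The probes on custom Agilent 4×180K protein-binding microarrays were double-stranded, with 34-nt variable regions bearing direct-repeat seeds, single-nucleotide variants, half-site ablations and random human genomic background sequences. Incubation lasted 1 h with ligand-free nuclear receptor dimers in PBS pH 7.4, 2% milk, 0.02% Triton X-100, 1 mM DTT, 0.2 mg/mL BSA and 0.4 mg/ml salmon testes DNA. Antibodies against each partner (one per run) detected bound dimers, and fluorescence scans were regression-normalized. Binding z-scores take the random background probes as reference.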

[2] = tested on: PPARg:RXRa IVT, anti-PPARg (NR concentration 270 nM, RXRa partner concentration 90 nM)
Summary of the method: as §1

[3] = tested on: PPARg DBDmut:RXRa IVT, anti-PPARg (DBD mutation: PPARg1 K132A/R137A, NR concentration 270 nM, RXRa partner concentration 90 nM)
Summary of the method: as §1

[4] = tested on: PPARg DBDmut IVT, anti-PPARg (DBD mutation: PPARg1 K132A/R137A, NR concentration 270 nM)
Summary of the method: as §1

[5] = tested on: PPARg homodimer (NR concentration 180 nM)
Summary of the method: as §1

[6] = tested on: PXR:RXRa (NR concentration 270 nM, RXRa partner concentration 90 nM)
Summary of the method: as §1

[7] = tested on: PXR homodimer (NR concentration 270 nM)
Summary of the method: as §1

[8] = tested on: RARa:RXR (NR concentration 270 nM, RXRa partner concentration 90 nM)
Summary of the method: as §1

[9] = tested on: RARa homodimer (NR concentration 270 nM)
Summary of the method: as §1

[10] = tested on: RARb:RXRa (NR concentration 270 nM, RXRa partner concentration 90 nM)
Summary of the method: as §1

[11] = tested on: RARb homodimer (NR concentration 270 nM)
Summary of the method: as §1

[12] = tested on: RARg:RXRa (NR concentration 270 nM, RXRa partner concentration 90 nM)
Summary of the method: as §1

[13] = tested on: RARg homodimer (NR concentration 270 nM)
Summary of the method: as §1

[14] = tested on: RXRa DBDmut IVT, anti-RXR (DBD mutation: RXRa K156A/R161A, NR concentration 90 nM)
Summary of the method: as §1

[15] = tested on: RXRa homodimer (NR concentration 180 nM)
Summary of the method: as §1

[16] = tested on: THRa:RXRa (NR concentration 90 nM, RXRa partner concentration 90 nM)
Summary of the method: as §1

[17] = tested on: THRa homodimer (NR concentration 90 nM)
Summary of the method: as §1

[18] = tested on: VDR homodimer (NR concentration 270 nM)
Summary of the method: as §1

Sequence	PBM binding z-score [1]	PBM binding z-score [2]	PBM binding z-score [3]	PBM binding z-score [4]	PBM binding z-score [5]	PBM binding z-score [6]	PBM binding z-score [7]	PBM binding z-score [8]	PBM binding z-score [9]	PBM binding z-score [10]	PBM binding z-score [11]	PBM binding z-score [12]	PBM binding z-score [13]	PBM binding z-score [14]	PBM binding z-score [15]	PBM binding z-score [16]	PBM binding z-score [17]	PBM binding z-score [18]
AGAATGAGGTTCTACGTAGATCAGGGAAGAAAGT	0.0808	0.054	0.621	0.606	-0.411	-0.126	0.193	-0.0619	-0.303	-0.407	-0.327	-0.12	0.0722	0.025	-0.0793	-0.0436	-0.709	-0.322
CCGACTGGGGCATAAGGTTACAATAAGCCAGCCC	3.12	3.35	-1.72	-1.42	0.586	0.38	-0.291	1.17	-0.0919	1.58	1.61	1.66	1.08	-0.313	1.18	1.95	0.977	-0.296
TCTTGTCGATCAGCAGGTTAAGAAAGCTGGCCAA	1.61	0.358	-0.732	0.173	0.131	0.254	-0.436	0.75	-0.254	0.466	0.242	-0.108	-0.509	0.615	0.217	0.316	-0.476	-0.421
ATCTCTGGGTAAAAGTTCAGTGAATCCCGAGGAT	1.87	3.69	1.17	1.44	1.47	2.03	1.5	1.97	0.896	2.59	2.6	2.36	2.45	0.812	1.69	0.969	-0.0851	1.53
CGTCCAAGATCAGAGAGGTCAGTGAATGCCGAGT	0.179	0.0749	-0.351	-0.769	2.69	3.22	2.06	3.09	1.49	2.95	3.9	2.95	3	0.949	2.5	2.64	0.926	2.37
TCGAGTAAGTTAGTCGGGGCATTCAGCCAACATA	0.848	-0.156	-0.534	-0.684	-0.634	-0.346	-0.239	-0.154	-0.863	-0.272	-0.375	-0.647	-0.674	0.38	-0.255	0.0972	-0.58	-0.125
TCTATTAGTTGAAGGGCATCCGACGAGTCCGTTT	2.32	0.399	0.276	0.308	1.24	0.775	1.03	0.683	1.77	1.24	0.904	0.374	0.361	1.86	0.598	0.0886	0.288	1.51
GATACAGCGTCAGCTAGAGGCCAGAGTATGGAAA	-0.984	-0.61	-2.52	-1.12	-1.09	-0.922	-0.376	-0.685	-1.14	-0.322	-0.524	-0.0653	0.0489	-0.648	-0.444	-0.787	-0.942	-0.804
TAACCAAGGTGAAAGGTCGTTGATGCACGCCTTG	2.51	4.83	0.621	0.876	2.72	4.25	0.689	6.11	0.504	3.15	2.82	4.47	2.52	0.794	6.28	3.33	0.878	1.5
TCTGCTAGGTCTACGATGGTCAGCTAATCTGCTA	0.395	-0.0472	-1.03	-0.797	-2.36	-0.731	-1.3	-1.07	-0.904	-0.194	-0.552	-0.506	-0.409	0.00299	-0.775	-1.43	-1.26	-1.28
CCTCGGAGGACAGAAGGTCAGAGTTGTCCGCTTT	0.283	0.171	-1.27	-1.42	0.997	1.77	-0.24	2	0.0194	3.16	3.6	3.24	2.91	0.56	1.73	2.08	0.133	0.396
AGAACGAGGGCAATGAGTTGGTAGCACGGGTGGC	3.11	2.58	0.246	-0.0657	-0.218	0.943	1.44	0.0918	-0.865	1.96	0.799	0.857	1.09	1.47	0.619	0.555	-0.125	1.98
AGTCAAAGTTCATCTAGGTAAAGTAAGATATGCT	1.06	3.88	1.43	0.713	3.61	5.45	7.79	4.38	2.12	5.22	3.76	5.67	6.09	4.8	5.07	3.07	0.199	5.29
GCTTGTAAATCAAGGTTAAGAAAGACTAAGCTAA	0.268	0.664	-0.64	0.161	0.00597	0.564	-0.123	1.05	-0.0975	0.808	0.189	0.539	0.0583	0.137	0.942	1.5	-0.456	-0.374
